In article PMC4336329 (PLoS ONE, 2015):
About 14,000 (4.5%) of roughly 310,000 compounds showed an effect of 50% or more. The effect is printed as a negative number. Only a selection was taken, and strong results are over-represented in it overall.

Molecular target: human ether-à-go-go-related gene (hERG) potassium channel (human, UniProt Q12809)
Experiment: primary screen, population patch clamp on CHO cells stably expressing hERG; higher = less effect of the substance
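Further: peak tail current of the secondary pulse compared with the same well before compound.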

Chain of human ether-à-go-go-related gene (hERG) potassium channel (Q12809 whole entry, looked up): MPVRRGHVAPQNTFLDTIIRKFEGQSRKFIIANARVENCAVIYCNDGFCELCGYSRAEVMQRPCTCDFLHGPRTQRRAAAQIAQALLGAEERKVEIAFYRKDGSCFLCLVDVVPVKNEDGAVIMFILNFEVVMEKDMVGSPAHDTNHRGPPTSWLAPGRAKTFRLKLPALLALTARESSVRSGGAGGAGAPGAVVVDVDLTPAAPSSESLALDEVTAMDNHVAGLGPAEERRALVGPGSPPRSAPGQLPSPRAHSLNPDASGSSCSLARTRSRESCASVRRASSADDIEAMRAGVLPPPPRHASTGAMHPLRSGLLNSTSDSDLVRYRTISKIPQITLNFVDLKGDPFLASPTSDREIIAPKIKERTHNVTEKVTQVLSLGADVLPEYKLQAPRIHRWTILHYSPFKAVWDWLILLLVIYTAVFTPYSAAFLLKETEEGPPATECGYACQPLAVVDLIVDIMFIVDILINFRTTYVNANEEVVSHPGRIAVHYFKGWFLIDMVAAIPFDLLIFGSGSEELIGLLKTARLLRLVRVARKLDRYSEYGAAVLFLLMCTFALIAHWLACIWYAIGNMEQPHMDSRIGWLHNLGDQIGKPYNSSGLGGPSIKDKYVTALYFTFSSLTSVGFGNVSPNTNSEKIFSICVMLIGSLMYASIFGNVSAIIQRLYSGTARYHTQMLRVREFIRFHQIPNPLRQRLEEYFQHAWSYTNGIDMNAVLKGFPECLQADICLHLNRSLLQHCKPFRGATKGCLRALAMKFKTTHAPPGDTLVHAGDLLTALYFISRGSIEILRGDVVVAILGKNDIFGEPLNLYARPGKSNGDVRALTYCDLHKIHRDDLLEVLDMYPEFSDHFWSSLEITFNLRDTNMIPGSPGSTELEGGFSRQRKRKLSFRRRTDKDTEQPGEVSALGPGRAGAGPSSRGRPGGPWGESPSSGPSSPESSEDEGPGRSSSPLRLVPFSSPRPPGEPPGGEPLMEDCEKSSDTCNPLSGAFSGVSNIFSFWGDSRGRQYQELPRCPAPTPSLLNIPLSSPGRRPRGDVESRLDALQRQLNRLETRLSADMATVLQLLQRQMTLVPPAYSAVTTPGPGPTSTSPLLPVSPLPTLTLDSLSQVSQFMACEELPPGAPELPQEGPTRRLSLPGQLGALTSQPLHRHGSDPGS

| SMILES | hERG current change (%, negative = inhibition) at 10uM |
| --- | --- |
| O=C(CCN1CCc2ccccc2C1)Nc1ccccc1 | -24.2% |
| CC(Sc1nnc(-c2ccc(OC(F)F)cc2)n1N)C(=O)NCC1CCCO1 (stereo not drawn) | -24.2% |
| CCOC(=O)N1CCN(S(=O)(=O)c2ccc(OC)cc2)CC1 | -4.57% |
| COc1ccc(CNC(=O)c2ccc3c(c2)N(C)CCS3)cc1 | -2.44% |
| O=C(O)c1ccc(C2SCC(=O)N2Cc2ccccc2)cc1 (stereo not drawn) | -0.7% |
| COc1ccc(/C=N/n2c(-c3cc(C)[nH]n3)n[nH]c2=S)cc1OC | 18.6% |
| Cc1ccc(-n2nc3c(=O)n(CCCC(=O)NCc4ccc(Cl)cc4)nc(C)c3c2C)cc1 | 4.82% |
| Cc1ccc(C(O)Cn2nc(C)cc2C)cc1 (stereo not drawn) | 13.7% |
| CC(C)(C)OC(=O)N1CCC(c2cc(=O)n3[nH]cc(C(=O)Nc4ccc(F)c(Cl)c4)c3n2)CC1 | 6.92% |
| CC(=O)c1cccc(CN2CCN(CCC(C)C)C(CCO)C2)c1 (stereo not drawn) | -29% |
| COc1ccc(N(CC(=O)NCc2ccc3c(c2)OCO3)S(C)(=O)=O)cc1OC | 1.12% |
| COc1cc(CNCc2ccccn2)ccc1OCc1c(Cl)cccc1Cl.Cl | -51.5% |
| O=S(=O)(Nc1ccc(-c2ccc3nncn3n2)cc1)c1cccs1 | 15.4% |
| Cc1cc(N2CCN(C(=O)Nc3ccccc3C#N)CC2)c2ccccc2n1 | -72.9% |
| O=C(NCC(c1ccco1)N1CCc2ccccc2C1)C(=O)Nc1ccccc1F (stereo not drawn) | 8.09% |
| COc1ccc(CNC(=O)c2ccc(NS(=O)(=O)c3ccc4[nH]c(=O)[nH]c4c3)cc2)cc1OC | 13.3% |
| CCOC(=O)c1nn(-c2cccc(C)c2)c2nnc(Cc3ccc(C)cc3)c(=O)n12 | -16.1% |
| O=C(O)c1ccc(Cl)c(NC(=S)NC(=O)c2cccc(COc3ccccc3)c2)c1 | 30.4% |
| CCOC(=O)C1(CCCc2ccccc2)CCN(Cc2cnc(C)s2)CC1 | -73.1% |
| O=C(Nc1c(C(=O)N2CCC(N3CCCCC3)CC2)oc2ccccc12)c1c(F)cccc1F | -51.7% |
| C=CCn1c(=O)c2ccccc2n2c(SCc3nc4ccccc4s3)nnc12 | -34.4% |
| CN(C)c1ccc(C2SCCN2C(=O)c2ccc([N+](=O)[O-])cc2)cc1 (stereo not drawn) | -66.7% |
| S=C(NCC1CCCO1)N1CCN(c2ccccc2)CC1 (stereo not drawn) | 23.5% |

| SMILES | hERG current change (%, negative = inhibition) at 10uM |
| --- | --- |
| Cl.O=C(NCCCN1CCOCC1)c1ccc(CSc2ccc(Cl)cc2)cc1 | -59.2% |
| COc1ccc(-c2nc3c(Br)c(N)c(Br)cc3o2)cc1 | 7.14% |
| O=C(Nc1cccc(C(F)(F)F)c1)C(Sc1ncnc2ccccc12)c1ccccc1 (stereo not drawn) | 0.968% |
| CC1=C/C(=N\OS(=O)(=O)c2ccccc2)C(C)=CC1=O | -9.37% |
| C=CCOc1ccc(/C=C/C(=O)OCC(=O)NCCc2ccccc2)cc1 | 8.61% |
| C=CCOC(=O)C(=O)/C=C/c1c(C)n(C)n(-c2ccccc2)c1=O | 27.2% |
| COc1cccc(COCC(O)CN2CCC(C(N)=O)CC2)c1 (stereo not drawn) | 12.3% |
| CCCN1CCC(=NNC(=O)CSc2cc(C)c(Br)cc2C)CC1 | -28% |
| CCOc1cc(CNC2CCCC2)ccc1OCc1ccccc1Cl.Cl | -50.6% |
| COc1cccc(N(C(=O)Cn2nnc(-c3cccs3)n2)C(C(=O)NC2CCCCC2)c2ccncc2)c1 (stereo not drawn) | 8% |
| CC(C)(C)CN1CCNC(=O)C1CC(=O)NCCc1ccccc1F (stereo not drawn) | 4.25% |
| Cc1occc1-c1nnc(SCc2cc(=O)n3cc(Br)ccc3n2)n1C | -47.7% |
| CCc1cc2c(=O)nc3n(c2s1)Cc1ccccc1/C3=C(/O)c1cccc([N+](=O)[O-])c1 | -4.6% |
| Cc1ccc(S(=O)(=O)N2CCN(C(=O)Cc3ccccc3)CC2)cc1 | -26.1% |
| CCN(CC)C(=O)c1ccccc1NC(=O)c1ccccc1SC | -39.6% |
| O=C1C(=O)N(CC2CCCO2)C(c2ccco2)/C1=C(/O)c1ccc(F)cc1 (stereo not drawn) | -13.4% |
| O=C1OC(=O)c2c(Br)c(Br)c(Br)c(Br)c21 | 20.7% |
| Cc1ccc2c(CC(=O)OCc3nc(N)nc(Nc4ccccc4C)n3)coc2c1 | 5.79% |
| Cn1nc(C(F)(F)F)c(C#N)c1N1CCN(c2cccc(C(F)(F)F)c2)CC1 | 3.01% |
| CSCC[C@H](NC(=O)OC(C)(C)C)c1nnc(SCc2ccc(F)cc2)o1 | -46.2% |
| NC(=O)CCCn1c(C(=O)c2ccc(Cl)cc2)c2ccc(C(F)(F)F)cc2[n+]1[O-] | -77.9% |
| Cc1ccc(-n2nnnc2SCC(=O)c2c(N)n(CC(C)C)c(=O)n(C)c2=O)cc1 | -69.1% |
| O=C(NCC1CCCO1)c1ccc2c(=O)n(CCc3ccccc3)c(=O)[nH]c2c1 (stereo not drawn) | 7.98% |

| SMILES | hERG current change (%, negative = inhibition) at 10uM |
| --- | --- |
| N#Cc1c(-c2ccccc2)c(-c2ccccc2)n(Cc2ccco2)c1NC(=O)c1cccs1 | 12.6% |
| Cn1nnnc1SCC(=O)Nc1ccc(N2CCOCC2)cc1 | 5.57% |
| CSc1ccc(C(=O)C2CCCN(C(=O)Cn3cnnn3)C2)cc1 (stereo not drawn) | -12.8% |
| O=C(COC(=O)c1ccc(S(=O)(=O)NCc2ccco2)cc1)NC1CCCCC1 | -1.72% |
| CC(=O)N1c2ccc(S(=O)(=O)N3CCCC(C(=O)NCc4ccccc4)C3)cc2CC1C (stereo not drawn) | 13.7% |
| O=C1CC(c2cccc(Cl)c2)CC(O)=C1C=NC1CCCC1 (stereo not drawn) | -59.8% |
| NC(=O)CSc1nc2ccccc2c(=O)n1Cc1ccco1 | -36% |
| Cc1c(NC(=O)COc2ccccc2Cl)c(=O)n(-c2ccccc2)n1C | -4.59% |
| Cc1oc(-c2cccc(Cl)c2)nc1CN1CCC(C(=O)NCCCN2CCCC2=O)CC1 | -38% |
| CCc1cc2c(=O)[nH]c(Cc3ccc(OC)cc3)nc2s1 | 2.16% |
| O=C(CNC(=O)c1ccc(OC(F)F)cc1)NCC1CCCO1 (stereo not drawn) | 2.87% |
| Cc1c(CCC(=O)NCCCn2ccnc2)c(=O)oc2c(C)c3occ(C(C)(C)C)c3cc12 | -67% |
| Cc1c(NC(=O)COC(=O)/C=C/c2cccc(Cl)c2)c(=O)n(-c2ccccc2)n1C | -58.7% |
| CCOC(=O)c1ccc(-n2ccnc2)c(NC(=O)c2cccc(Br)c2)c1 | -42.1% |
| COc1cccc(/C=C2\SC(=S)N(CC(=O)N(C)C3CCS(=O)(=O)C3)C2=O)c1 (stereo not drawn) | 1.18% |
| CN(C)CCCN1C(=O)c2cccc3c(Br)ccc(c23)C1=O | -66.4% |
| O=C(NCc1cccc(Cl)c1)c1ccc(CS(=O)Cc2ccccc2Cl)o1 (stereo not drawn) | -3.52% |
| N#CC1=C(SCc2ccccc2)NC(=O)CC1c1ccco1 (stereo not drawn) | 10.9% |
| COc1cccc(-n2c(C)c3c(OC)cccc(=O)c3c2C)c1 | -11.8% |
| Cc1cccc(C(=O)NCCC(=O)Nc2ccc(C#N)cc2)c1 | -0.169% |
| Cc1ccccc1CSc1nnnn1-c1ccc(C(N)=O)cc1 | 14.7% |
| O=C(COC(=O)Cc1ccc(F)cc1)NC1CCCC1 | 4.84% |
| C/C=C/c1ccccc1OCc1ccc(C(=O)O)o1 | 20% |

| SMILES | hERG current change (%, negative = inhibition) at 10uM |
| --- | --- |
| COc1ccc(C(=O)CN2C3=NCCCN3c3ccccc32)cc1OC | -36.5% |
| Br.CC(=O)Nc1ccc(-c2csc(N/N=C\c3ccncc3)n2)cc1 | 4.43% |
| Cc1ccc(S(=O)(=O)N2CCN(C(=O)COC(=O)CCOc3ccccc3)CC2)c(C)c1 | 1.16% |
| C/C(CC(=O)Nc1cccc(Cl)c1C)=N\NC(=O)Cc1csc(N)n1 | 2.42% |
| Cl.Oc1cccc(Nc2nc(NCC3CCCO3)c3ccccc3n2)c1 (stereo not drawn) | -61.4% |
| O=C(CCCCCBr)N1CCC(CC2CC(c3ccc(Cl)cc3)=NO2)(C(=O)NCC2CCCCC2)CC1 (stereo not drawn) | -74.6% |
| CN(C)CCNC(=O)Cn1ccc2cc(S(=O)(=O)N3CCCCC3)ccc21 | 8.47% |
| CN(Cc1ccon1)C(=O)CCc1nnc(Cc2ccc(-c3ccccc3)cc2)o1 | -20% |
| CS(=O)(=O)O.Cc1c(O)cccc1C(=O)N[C@@H](CSc1ccccc1)[C@H](O)CN1C[C@H]2CCCC[C@H]2C[C@H]1C(=O)NC(C)(C)C | -4.69% |
| COCCN(Cc1cc2cc3c(cc2nc1Cl)OCO3)C(=O)c1ccc(C)cc1 | -53.2% |
| Cc1ccc(S(=O)(=O)N2CCC(C(=O)Nc3ccc(C(C)C)cc3)CC2)cc1 | -11.5% |
| O=C(CSc1ccc(Cl)cc1)Nc1ccccc1N1CCN(C(=O)c2ccc(Cl)cc2)CC1 | -10.7% |
| C/C(CC(=O)NCc1ccco1)=N\NC(=O)c1ccc(Cl)cc1Cl | 8.44% |
| O=C(Nc1ccc(N2CCN(C(=O)c3cccs3)CC2)cc1)c1cccc(F)c1 | -62.6% |
| [O-][Cl+3]([O-])([O-])[O-].c1ccc(C[n+]2ccccc2)cc1 | -3.58% |
| CSc1ccc(CN(C)CC(=O)NC(C)c2ccccc2)cc1 (stereo not drawn) | -83.9% |
| COC(=O)c1ccc(N2CCOCC2)c(F)c1 | 9.09% |
| CN1CCN(C(=O)Nc2ccc3c(c2)N(C)C(=O)c2ccccc2S3)CC1 | 8.57% |
| Cc1ccc(OCC(=O)NNC(=O)C2CCN(c3ncccn3)CC2)cc1 | -18.6% |
| CN(NC(=O)C(C)(C)C)c1nc(-c2ccccc2)nnc1C(F)(F)F | -4.05% |
| CCOc1ccc(N=Cc2c(O)c3ccccc3oc2=O)cc1 | 3.29% |
